Test results taken from PubChem BioAssay (NCATS).
Results filed as inconclusive are left out. Active and inactive are the calls of the source. Calls follow the shape of the dose curve; as a rule, active = well fitted curve in the direction sought with a large enough effect; inconclusive = small, poorly fitted or top-dose-only effect, or another doubt; inactive = no such curve, though single readings can be large; an effect the other way counts as inactive or inconclusive.

Legend:
[1] = biological target: ATP-dependent 6-phosphofructokinase (Trypanosoma brucei brucei) (UniProt O15648); assay: qHTS Assay to Find Inhibitors of T. brucei phosphofructokinase: hit validation (AID 492961);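 also: luminescence reports ADP formed as PFK phosphorylates fructose-6-phosphate with ATP; % is scaled to controls: 0 for no effect and ±100 for the full control effect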; settings: T. brucei PFK, ADP-Glo luminescence; series mostly up to 51.4 µM
ATP-dependent 6-phosphofructokinase (Trypanosoma brucei brucei), sequence (O15648 whole entry, looked up): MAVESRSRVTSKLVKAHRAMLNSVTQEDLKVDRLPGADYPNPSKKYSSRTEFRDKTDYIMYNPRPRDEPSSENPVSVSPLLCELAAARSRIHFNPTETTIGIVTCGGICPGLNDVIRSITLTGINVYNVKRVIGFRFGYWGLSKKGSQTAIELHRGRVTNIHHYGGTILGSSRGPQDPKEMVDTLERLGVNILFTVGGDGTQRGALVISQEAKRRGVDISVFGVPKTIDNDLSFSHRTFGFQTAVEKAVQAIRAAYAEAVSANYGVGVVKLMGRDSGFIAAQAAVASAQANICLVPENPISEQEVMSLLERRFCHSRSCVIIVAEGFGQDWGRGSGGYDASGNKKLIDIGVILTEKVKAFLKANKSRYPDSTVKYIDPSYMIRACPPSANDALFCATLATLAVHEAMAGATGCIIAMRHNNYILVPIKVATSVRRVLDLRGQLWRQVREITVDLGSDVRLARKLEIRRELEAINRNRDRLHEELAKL
Summary of the method: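 PFK 1.25 nM, F6P 0.5 mM, ATP 0.1 mM, MgCl2 5 mM, 0.1 M TEA pH 8.0, Tween20 0.01%, BSA 0.1%; 45 min RT. ADP-Glo two-step detection, luminescence. qHTS titration; curve fitting with curve-class categorization.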

[2] = qHTS profiling for inhibitors of Plasmodium falciparum proliferation (AID 504749);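 also: 0% = DMSO vehicle and full inhibition = artemisinin control; nearly all actives have a fitted effect of over 60% in size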; settings: P. falciparum in erythrocytes, SYBR Green DNA, 72 h, at 28.7 µM (top of the series)
Summary of the method: (§1)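 P. falciparum-infected erythrocytes (0.3% parasitemia, 2.5% hematocrit final) were exposed to compounds for 72 h at 37 C in 5% CO2, then lysed with SYBR Green buffer overnight at room temperature; parasite DNA fluorescence was normalized to artemisinin and DMSO controls.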

3D7 = assay: as above; settings: P. falciparum in erythrocytes, SYBR Green DNA, 72 h; series mostly up to 28.7 µM
Summary of the method: as §1

7G8 = assay: as above; settings: P. falciparum in erythrocytes, SYBR Green DNA, 72 h; series mostly up to 28.7 µM
Summary of the method: as §1

AS120 = assay: as above; settings: P. falciparum in erythrocytes, SYBR Green DNA, 72 h; series mostly up to 28.7 µM
Summary of the method: as §1

ATS189 = assay: as above; settings: P. falciparum in erythrocytes, SYBR Green DNA, 72 h; series mostly up to 28.7 µM
Summary of the method: as §1

CP185 = assay: as above; settings: P. falciparum in erythrocytes, SYBR Green DNA, 72 h; series mostly up to 28.7 µM
Summary of the method: as §1

CP191 = assay: as above; settings: P. falciparum in erythrocytes, SYBR Green DNA, 72 h; series mostly up to 28.7 µM
Summary of the method: as §1

CP192 = assay: as above; settings: P. falciparum in erythrocytes, SYBR Green DNA, 72 h; series mostly up to 28.7 µM
Summary of the method: as §1

CP194 = assay: as above; settings: P. falciparum in erythrocytes, SYBR Green DNA, 72 h; series mostly up to 28.7 µM
Summary of the method: as §1

CP201 = assay: as above; settings: P. falciparum in erythrocytes, SYBR Green DNA, 72 h; series mostly up to 28.7 µM
Summary of the method: as §1

CP203 = assay: as above; settings: P. falciparum in erythrocytes, SYBR Green DNA, 72 h; series mostly up to 28.7 µM
Summary of the method: as §1

CP247 = assay: as above; settings: P. falciparum in erythrocytes, SYBR Green DNA, 72 h; series mostly up to 28.7 µM
Summary of the method: as §1

CP286 = assay: as above; settings: P. falciparum in erythrocytes, SYBR Green DNA, 72 h; series mostly up to 28.7 µM
Summary of the method: as §1

CP291 = assay: as above; settings: P. falciparum in erythrocytes, SYBR Green DNA, 72 h; series mostly up to 28.7 µM
Summary of the method: as §1

P94_40 = assay: as above; settings: P. falciparum in erythrocytes, SYBR Green DNA, 72 h; series mostly up to 28.7 µM
Summary of the method: as §1

PC49 = assay: as above; settings: P. falciparum in erythrocytes, SYBR Green DNA, 72 h; series mostly up to 28.7 µM
Summary of the method: as §1

TAB109 = assay: as above; settings: P. falciparum in erythrocytes, SYBR Green DNA, 72 h; series mostly up to 28.7 µM
Summary of the method: as §1

TAB113 = assay: as above; settings: P. falciparum in erythrocytes, SYBR Green DNA, 72 h; series mostly up to 28.7 µM
Summary of the method: as §1

CC1OC(OC2CCC3(C)C(CCC4C3CC(O)C3(C)C(C5=CC(=O)OC5)CCC43O)C2)CC(O)C1OC1CC(O)C(OC2CC(O)C(OC3OC(CO)C(O)C(O)C3O)C(C)O2)C(C)O1 (stereo not given)
inactive: Potency [1] | activity, negative = inhibition ([2]; parasite line A) 13.2% | activity, negative = inhibition ([2]; parasite line B) -5.12% | Potency (3D7) | Potency (7G8) | Potency (AS120) | Potency (ATS189) | Potency (CP185) | Potency (CP191) | Potency (CP192) | Potency (CP194) | Potency (CP201) | Potency (CP203) | Potency (CP247) | Potency (CP286) | Potency (CP291) | Potency (P94_40) | Potency (PC49) | Potency (TAB109) | Potency (TAB113)

C[C@H]1OC(OC2C(O)[C@@H](O)C(OC3C(O)[C@@H](O)C(O)O[C@@H]3CO)O[C@@H]2CO)[C@H](O)C(O)C1N[C@H]1C=C(CO)[C@@H](O)[C@H](O)C1O (stereo not given in full)
inactive: Potency [1] | activity, negative = inhibition ([2]; parasite line A) -6.96% | activity, negative = inhibition ([2]; parasite line B) 11.4% | Potency (3D7) | Potency (7G8) | Potency (AS120) | Potency (ATS189) | Potency (CP185) | Potency (CP191) | Potency (CP192) | Potency (CP194) | Potency (CP201) | Potency (CP203) | Potency (CP247) | Potency (CP286) | Potency (CP291) | Potency (P94_40) | Potency (PC49) | Potency (TAB109) | Potency (TAB113)

CC(=O)OCC(=O)[C@@]1(O)CCC2C3C[C@H](C)C4=CC(=O)C=CC4(C)C3C(O)CC21C (stereo not given in full)
inactive: Potency [1] | activity, negative = inhibition ([2]; parasite line A) 2.49% | activity, negative = inhibition ([2]; parasite line B) 4.17% | Potency (3D7) | Potency (7G8) | Potency (AS120) | Potency (ATS189) | Potency (CP185) | Potency (CP191) | Potency (CP192) | Potency (CP194) | Potency (CP201) | Potency (CP203) | Potency (CP247) | Potency (CP286) | Potency (CP291) | Potency (P94_40) | Potency (PC49) | Potency (TAB109) | Potency (TAB113)
